Measured values: PubChem BioAssay (NCATS)
Results filed as inconclusive are left out. For part of these data: Results with a measured potency or affinity are listed apart. The source made the active and inactive calls.

Experiments:
[1] = Ebola virus entry assay, green fluorescence channel
[2] = Ebola virus entry assay, blue channel fluorescence
[3] = Ebola virus entry assay, green fluorescence channel; remark: listed apart in the source
[4] = Ebola virus entry assay, ratio channel readout
[5] = Ebola virus entry assay, ratio channel
[6] = Ebola virus entry assay, green channel fluorescence
[7] = Ebola virus entry assay, blue channel fluorescence; remark: listed apart in the source
[8] = Ebola virus entry assay, reporter ratio channel; AC50: Channel type: primary unless noted; outcome: Channel type: primary unless noted
[9] = Ebola virus entry assay, blue channel (ratio component)
[10] = Ebola virus entry reporter assay, green channel fluorescence
[11] = Ebola virus entry cell assay, ratio channel
[12] = Ebola virus entry assay, blue channel fluorescence; remark: listed apart in the source
[13] = High-throughput drug toxicity screening in the BPDCN cell line Gen2.2 (AID 1224824); settings: Gen2.2 BPDCN cells; at 45.8 µM (top of the series);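 note: cells exposed to compounds for 48 h before reading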
How it was run: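 Gen2.2, 500 cells/well, phenol red-free RPMI/10% FBS/Pen-Strep; 48 h cpd, 37 °C/5% CO2; CTG lum, 15 min RT. Norm: DMSO = 100%, bortezomib 9.2 uM final = 0%.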

[14] = High-throughput drug toxicity screening in the BPDCN cell line Cal-1 (AID 1224825); settings: Cal-1 BPDCN cell viability, qHTS; at 45.8 µM (top of the series)
How it was run: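 Cal-1 cells, 500 per well in phenol-red-free RPMI with 10% FBS, exposed to compounds for 48 hours at 37C, 5% CO2. Viability read by CellTiter-Glo luminescence; percent activity normalized to DMSO (100%) and 9.2 uM bortezomib final (0%).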

[15] = qHTS assay for measurement of the activity of small molecule inhibitors on Zika virus induced Caspase-3 activity in human astrocytoma cells (AID 1224859; active = well fitted inhibition curve with a large enough effect;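 note: plate controls were ZIKV-infected untreated cells for no effect and uninfected cells for full effect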); settings: SNB-19 ZIKV-induced caspase-3/7, luminescence, 6 h; series mostly up to 45.7 µM
How it was run: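 SNB-19 astrocytoma cells, 250/well, pretreated 1 h with compounds, then Zika virus at 2 FFU/cell for 6 h at 37 C; Caspase-Glo 3/7 luminescence after 30 min; percent inhibition normalised to uninfected and infected controls.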

[16] = qHTS Screen of the MIPE 4.0 Collection Against Ewings Sarcoma (RDES) (AID 1259252; active = well fitted inhibition curve with a large enough effect;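 note: 100% = DMSO-treated cells and 0% = medium-only wells without cells; nearly all actives have a fitted effect of over 35% in size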); settings: RD-ES Ewing sarcoma viability, CellTiter-Glo, 48 h; series mostly up to 45.8 µM
How it was run: (§1)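 Dose series incubated 48 h with cells in RPMI plus 5% FBS, glutamine and penicillin/streptomycin; cell viability then quantified via CellTiter-Glo.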

[17] = qHTS Screen of the MIPE 4.0 Collection Against Ewings Sarcoma (TC32) (AID 1259256; active = well fitted inhibition curve with a large enough effect;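 note: 100% = DMSO-treated cells and 0% = medium-only wells without cells; nearly all actives have a fitted effect of over 45% in size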); settings: TC32 Ewing sarcoma viability, CellTiter-Glo, 48 h; series mostly up to 45.8 µM
How it was run: as §1

[18] = qHTS assay for measurement of the activity of small molecule inhibitors on Zika virus induced Caspase-3 activity in human iPSC derived neural progenitor cells (hNPCs) (AID 1224857; active = well fitted inhibition curve with a large enough effect; note: % of control where 0% means no effect; nearly all actives have a fitted effect of over 65% in size); settings: hNPCs ZIKV-induced caspase-3/7, Caspase-Glo luminescence, 6 h; series mostly up to 45.7 µM
How it was run: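 Human iPSC-derived neural progenitor cells pretreated 1 hr with compounds, then infected with Zika virus (2 FFU/cell) for 6 hours at 37 C. Caspase-3/7 measured by Caspase-Glo luminescence; % inhibition calculated from induction scaled to uninfected (0%) and infected (100%) wells.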
Throughout, for efficacy: 0% is about no effect.

CNS(=O)(=O)Cc1ccc2[nH]cc(CCN(C)C)c2c1
inactive: efficacy [1] 17.1% | outcome [2] | outcome [3] | outcome [4] | outcome [5] | outcome [6] | outcome [7] | outcome [8] | outcome [9] | outcome [10] | outcome [11]

CC(=O)O[C@]1(C(C)=O)CC[C@H]2[C@@H]3C=C(Cl)C4=CC(=O)[C@@H]5C[C@@H]5[C@]4(C)[C@H]3CC[C@@]21C
active: AC50 [5] 3.55 µM | AC50 [8] 3.55 µM
inactive: efficacy [1] 67.4% | outcome [2] | outcome [3] | outcome [4] | outcome [9] | outcome [11]

Cc1cnc(C(=O)NCCc2ccc(S(=O)(=O)NC(=O)NC3CCCCC3)cc2)cn1
inactive: efficacy [1] -14.5% | outcome [2] | outcome [3] | outcome [4] | outcome [12] | outcome [6] | outcome [7] | outcome [8] | outcome [9] | outcome [11]

O=C(O)COCCN1CCN(C(c2ccccc2)c2ccc(Cl)cc2)CC1 (stereo not given)
inactive: efficacy [1] -24.1% | outcome [2] | outcome [3] | outcome [4] | outcome [6] | outcome [7] | outcome [8] | outcome [9] | outcome [10] | outcome [11]

CN(C)CCc1c[nH]c2ccc(C[C@H]3COC(=O)N3)cc12
inactive: efficacy [1] -13.2% | outcome [2] | outcome [3] | outcome [4] | outcome [6] | outcome [7] | outcome [8] | outcome [9] | outcome [11]

C[C@H]1[C@H](NC(=O)/C(=N/OC(C)(C)C(=O)O)c2csc(N)n2)C(=O)N1S(=O)(=O)O (stereo in doubt)
inactive: efficacy [1] 16.2% | outcome [2] | outcome [3] | outcome [5] | outcome [6] | outcome [7] | outcome [8] | outcome [9] | outcome [10] | outcome [11]

CCCC(CCC)C(=O)O
inactive: efficacy [1] -11.7% | outcome [2] | outcome [3] | outcome [4] | outcome [6] | outcome [8] | outcome [9] | outcome [10] | outcome [11]

N[C@@H]1CONC1=O
inactive: efficacy [1] -13.4% | outcome [2] | outcome [3] | outcome [4] | outcome [6] | outcome [7] | outcome [8] | outcome [9] | outcome [11]

O=C(O)C1(C(=O)O)CCC1.[NH2-].[NH2-].[Pt+2]
inactive: efficacy [1] -21.2% | outcome [2] | outcome [3] | outcome [4] | outcome [6] | outcome [7] | outcome [8] | outcome [11]

CN(CCOc1ccc(CC2SC(=O)NC2=O)cc1)c1ccccn1 (stereo not given)
inactive: efficacy [1] -12.2% | outcome [2] | outcome [3] | outcome [4] | outcome [6] | outcome [7] | outcome [8] | outcome [9] | outcome [11]

CC1=NS(=O)(=O)c2cc(Cl)ccc2N1
inactive: efficacy [1] -18.7% | outcome [2] | outcome [3] | outcome [5] | outcome [6] | outcome [7] | outcome [8] | outcome [9] | outcome [10] | outcome [11]

COC(=O)[C@@H]1CC2=CC(=O)CC[C@]2(C)[C@@]23O[C@@H]2C[C@@]2(C)[C@@H](CC[C@@]24CCC(=O)O4)[C@H]13
inactive: efficacy [1] -15.8% | outcome [2] | outcome [3] | outcome [4] | outcome [6] | outcome [7] | outcome [8] | outcome [9] | outcome [10] | outcome [11]

O=C(O)CCCc1ccccc1
inactive: efficacy [1] -16.1% | outcome [2] | outcome [3] | outcome [4] | outcome [6] | outcome [7] | outcome [8] | outcome [9] | outcome [10] | outcome [11]

CC(C)CC(N(C)C)C1(c2ccc(Cl)cc2)CCC1 (stereo not given)
inactive: efficacy [1] -28.7% | outcome [2] | outcome [3] | outcome [4] | outcome [6] | outcome [7] | outcome [8] | outcome [9] | outcome [11] | outcome [15]
134%: cell viability, % of control (lower = more cytotoxic) [13]
105%: viability (% of control) [14]

C#CCN(C)[C@H](C)Cc1ccccc1
105%: viability (% of control) [14]
160%: cell viability, % of control (lower = more cytotoxic) [13]
inactive: efficacy [1] 21.9% | outcome [2] | outcome [3] | outcome [4] | outcome [6] | outcome [7] | outcome [8] | outcome [9] | outcome [10] | outcome [11] | outcome [15] | Potency [16] | Potency [17]

Cc1ccc(-c2nc3ccc(C)cn3c2CC(=O)N(C)C)cc1
inactive: efficacy [1] -21.9% | outcome [2] | outcome [3] | outcome [4] | outcome [6] | outcome [7] | outcome [8] | outcome [9] | outcome [10] | outcome [11] | Potency [18] | outcome [15]

CC(S)C(=O)NCC(=O)O (stereo not given)
inactive: efficacy [1] -25.6% | outcome [2] | outcome [3] | outcome [4] | outcome [7] | outcome [8] | outcome [9] | outcome [11]

NCCCC(O)(P(=O)(O)O)P(=O)(O)O
active: AC50 [2] 4.47 µM | AC50 [11] 3.98 µM
inactive: efficacy [1] 11.2% | outcome [3] | outcome [4] | outcome [8] inactive [Channel type: confirmation] | outcome [9]

CN(C)/N=N/c1nc[nH]c1C(N)=O
inactive: efficacy [1] -24.1% | outcome [2] | outcome [3] | outcome [4] | outcome [6] | outcome [7] | outcome [8] | outcome [9] | outcome [11]

NC(=O)OCC(COC(N)=O)c1ccccc1
inactive: efficacy [1] -25.6% | outcome [2] | outcome [3] | outcome [4] | outcome [6] | outcome [8] | outcome [9] | outcome [10] | outcome [11]
